The campaign covered roughly 200,000 compounds. About 18,000 (9%) were called active. Rule as the data show it: active = inhibition above about 50%; inactive = the rest. The entries come from a sample that favours actives as a whole. Where a SMILES comes first, the peptide text is derived from it. [ ]: non-standard residue; d: D form. ξ: configuration not given here. ξM = CSCCC(N)C(=O)O
assay: Leishmania major promastigote growth inhibition, primary screen (AID 1063); conditions: Leishmania major promastigotes, resazurin fluorescence viability; at 10 µM; stronger effect = higher value;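 also: promastigotes grown with compound for 44 hours at 28 °C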

| SMILES | inhibition |
| --- | --- |
| c1ccc(-c2nnc(N3CCOCC3)c3ccccc23)cc1 | 14% (inactive) |
| Cc1cc(NC(=O)CSc2nc3ccccc3n2CC(C)C)no1 | 10.5% (inactive) |
| CCc1nnc(NC(=O)Cc2cccs2)s1 | -5.86% (inactive) |
| O=C(CN1CCSCC1)N/N=C/c1ccc(Cl)cc1 | 7.06% (inactive) |
| C=C(C)CNC(=S)N/N=C/c1ccccc1OCC(=O)O | -1.38% (inactive) |
| O=C(Nc1nc2ccc([N+](=O)[O-])cc2s1)c1ccc(S(=O)(=O)N2CCCc3ccccc32)cc1 | 100% (active) |
| O=C(CSc1nc(O)c(Cc2ccccc2)c(=O)[nH]1)Nc1nc2c(s1)CCCC2 | 2.85% (inactive) |
| O=C(O)c1ccc(N/N=C/c2cn(-c3ccccc3)nc2-c2cccs2)cc1 | 46.2% (inactive) |
| Cc1ccccc1NC(=O)NC1(C(=O)N2CCCC2)CCCCC1 | -6.94% (inactive) |
| O=C(CN1C(=O)c2cccc3cccc(c23)C1=O)N1CCCCC1 | 89.8% (active) |
| CC(C)C(=O)NC(=S)Nc1ccccc1F | -3.27% (inactive) |
| COc1ccc(O[C@H]2C=C[C@@H](c3ccccc3)O[C@@H]2CO/N=C/C[C@@H]2C=C[C@H](OC(C)=O)[C@@H](COC(C)=O)O2)cc1 | 5.12% (inactive) |
| CC(C)OCCCNC(=S)N1CCC(C(=O)c2ccc3c(c2)OCCO3)CC1 | -1.34% (inactive) |
| O=C(CN1C(=O)NC2(CCCC2)C1=O)NCC1CCCO1 (stereo not given) | -4.12% (inactive) |
| Cn1cnnc1Sc1ccc(CN2CCN(C3CCCC3)C(CCO)C2)o1 (stereo not given) | -0.44% (inactive) |
| CCc1c(C)nc2cc(C)[nH]n2c1=O | 65% (active) |
| O=C(Nc1ccc(N2CCOCC2)cc1)c1ccc(-c2ccccc2[N+](=O)[O-])o1 | 7.53% (inactive) |
| CCOc1cnc(C(=O)NNC(=O)c2ccccc2Br)o1 | -1.9% (inactive) |
| CN1C(=O)/C(=C\c2cc(Br)cs2)c2ccccc21 | 13.9% (inactive) |
| CCN(CC)C(=O)Cn1cc(S(=O)(=O)CC(=O)NCc2ccc3c(c2)OCO3)c2ccccc21 | -2.2% (inactive) |
| O=C(/C=C/c1ccc(Cl)cc1Cl)NCc1ccco1 | -1.38% (inactive) |
| COc1ccc(C(C[N+](=O)[O-])n2nc(C)cc2C)cc1 (stereo not given) | 100% (active) |
| Cc1csc(NC(=O)Nc2ccccc2[N+](=O)[O-])n1 | 4.81% (inactive) |
| COC(=O)CNC(=O)C(CCSC)NC(C)=O (stereo not given) (Ac-[ξM]-Gly-OMe) | -3.76% (inactive) |

| SMILES | inhibition |
| --- | --- |
| CN1CCN(C(=O)CCc2nc(-c3ccc(Cl)cc3)no2)CC1 | -4.14% (inactive) |
| O=C(NCc1ccccn1)c1cc(Br)ccc1Cl | 17.5% (inactive) |
| NC(=O)c1ccc(NC(=O)COC(=O)c2c3c(nc4ccccc24)/C(=C\c2ccc4c(c2)OCO4)CCC3)cc1 | 18.2% (inactive) |
| CC(C)(C)NC(=O)NC(=O)COC(=O)C1(C)CC1(Cl)Cl (stereo not given) | 0.27% (inactive) |
| CC1=NN(C(=O)c2ccc(Br)cc2)C(O)(c2ccccc2)C1 (stereo not given) | -9.77% (inactive) |
| CC(CC(=O)C1C(C)C=CCC1(C)C)NNC(N)=O (stereo not given) | -5.44% (inactive) |
| Cc1ccc2cc(CN(c3ccc(C)c(C)c3)S(C)(=O)=O)c(=O)[nH]c2c1 | 9.29% (inactive) |
| Cc1nnc(NC(=O)/C=C/c2ccco2)s1 | 21.5% (inactive) |
| Cc1c(Br)c([N+](=O)[O-])nn1CC(=O)Nc1sc2c(c1C(=O)OC(C)C)CCC(C)C2 (stereo not given) | -5.92% (inactive) |
| O=C(CN1CCN(c2ccc(O)cc2)CC1)NC1CCCc2ccccc21 (stereo not given) | 94.5% (active) |
| CCCCSc1nc2ccccc2[nH]1 | -4.2% (inactive) |
| COc1cccc2sc(Nc3nc(C)c(C(C)=O)s3)nc12 | 98.4% (active) |
| Cc1cccc(-n2c(C)cc(/C=N/NC(N)=S)c2C)c1 | 79.6% (active) |
| O=C(NNC(=O)c1ccccc1[N+](=O)[O-])Nc1ccccc1C(F)(F)F | 0.59% (inactive) |
| Cc1c(C=O)c2ccccc2n1CC(=O)O | -9.42% (inactive) |
| O=C(Nc1ccccc1C(=O)O)c1cc(S(=O)(=O)N2CCCCC2)cs1 | -7.25% (inactive) |
| CC(C)(C)c1csc(NC2=NS(=O)(=O)c3ccccc32)n1 | -6.96% (inactive) |
| Cc1c(-c2nn(C)c(=O)c3ccccc23)oc2ccc(F)cc2c1=O | 94.9% (active) |
| COc1cccc(CNC(=O)CCC2CCCN(Cc3ccc(OC(F)F)cc3)C2)c1 (stereo not given) | 98.5% (active) |
| COC(=O)c1ccc(-n2cnc3ccccc32)nc1 | 25% (inactive) |
| CCC(C(=O)Nc1ccc2c(c1)OCCO2)c1ccccc1 (stereo not given) | 4.21% (inactive) |
| Clc1ccc(CN2CCN(/N=C/c3cccnc3)CC2)cc1 | 8.51% (inactive) |
| Cn1cc(CCC(=O)N2CCCC(C(=O)c3ccc(C(C)(C)C)cc3)C2)cn1 (stereo not given) | -0.59% (inactive) |
| COc1ccc(CN2CCCC(C(=O)c3ccc(Cl)cc3)C2)cc1Cn1cncn1 (stereo not given) | 32% (inactive) |

| SMILES | inhibition |
| --- | --- |
| C=Cn1c(C(=O)O)ccc1-c1ccc(OC)cc1 | -4.56% (inactive) |
| O=C(N1CCCCC1)N1CCN(C(=O)N2CCCCC2)CC1 | -3.35% (inactive) |
| Nc1nonc1-n1nnc(C(=O)N/N=C/c2cc(Br)ccc2O)c1CSC1=NCCS1 | 50.8% (active) |
| CC(C)CCN1CCN(C/C=C/c2ccco2)CC1CCO (stereo not given) | 5.83% (inactive) |
| CC1CCCN(C(C(=O)Nc2ccc(C(C)C)cc2)c2ccc3c(c2)OCO3)C1 (stereo not given) | 26.3% (inactive) |
| O=C(ON=C1CCN(S(=O)(=O)c2ccccc2)CC1)c1ccc(Cl)cc1 | -6.64% (inactive) |
| CCc1ccccc1NC(=S)N(CCN1CCCCCC1)Cc1ccco1 | 21.6% (inactive) |
| C=CCn1c(C)cc(C2=NNC(=NCC)SC2)c1C | 58.5% (active) |
| CC(C)CC(=O)NC(=S)NNC(=O)c1cccc([N+](=O)[O-])c1 | 7% (inactive) |
| Cn1nc(C(F)(F)F)c2cc(C(=O)N3CCOCC3)sc21 | -2.24% (inactive) |
| CSc1ccc(S(=O)(=O)NCc2ccc(Cl)cc2)cc1 | -1.27% (inactive) |
| S=c1[nH]nc(Nc2ccccc2)s1 | -10.1% (inactive) |
| Cc1cccc(C)c1NC(=O)c1ccc(CN2CCc3ccccc3C2)cc1 | 73.9% (active) |
| NC(=O)c1ccc(N2CCOCC2)nc1 | 2.59% (inactive) |
| CCOc1ccc(C(CC(=O)O)NC(=O)C23CC4CC(CC(C4)C2)C3)cc1OC (stereo not given) | 3.74% (inactive) |
| CCCNC(=O)NC(=O)COC(=O)CC(NC(N)=O)c1ccc(Cl)cc1 (stereo not given) | 56.2% (active) |
| COc1ccc(-c2csc(Nc3ccc(O)cc3)n2)cc1 | 23% (inactive) |
| O=C(NNc1cc(Cl)ccc1Cl)c1cccnc1Cl | -4.41% (inactive) |
| CCOC(=O)c1ccc(N2C(=O)CC(N3CCN(C(=O)c4ccccc4)CC3)C2=O)cc1 (stereo not given) | -1.97% (inactive) |
| Cn1c(SCC(=O)Nc2ccc(Br)cc2F)nnc1-c1ccco1 | -5.27% (inactive) |
| CC(=O)N1C(C)c2ccccc2C(C)(C)CC12CCCCC2 (stereo not given) | 10.5% (inactive) |
| O=C(c1cccc(F)c1)N1CCN(c2ccc([N+](=O)[O-])c(N3CCCCC3)c2)CC1 | 4.09% (inactive) |
| CS(=O)(=O)n1nc(-c2ccco2)nc1N | -6.28% (inactive) |
| CC(C(=O)O)n1cnc2sc3c(c2c1=O)CCCC3 (stereo not given) | -4.65% (inactive) |

| SMILES | inhibition |
| --- | --- |
| O=C1c2ccccc2C2=Nc3ccccc3SC(c3ccccc3F)C12 (stereo not given) | 98.3% (active) |
| Cc1ccc2[nH]c(C)c(CCNC(=O)NC3CCCCC3)c2c1 | 5.48% (inactive) |
| O=C(Cn1c(N2CCN(C/C=C/c3ccccc3)CC2)nc2ccccc21)c1ccccc1 | 53.2% (active) |
| C/C(=N\NC(=O)COc1c(C)cccc1C)c1cccs1 | 2.87% (inactive) |
| CC1=CC(C)(C)Nc2ccc(OC(=O)CN3C(=O)C4CCCCC4C3=O)cc21 (stereo not given) | 100% (active) |
| COCc1c(C(=O)OCc2c(C)noc2C)oc2ccccc12 | -3.77% (inactive) |
| CCCCC(C(=O)OCC(=O)c1ccc(OC)cc1)N1C(=O)c2ccccc2C1=O (stereo not given) | -3.44% (inactive) |
| COc1cccc(-n2c(SCC(=O)c3c[nH]c4ccccc34)nc3ccccc3c2=O)c1 | 92.9% (active) |
| CCN1CCN(CCCCOc2ccccc2F)CC1 | 47.3% (inactive) |
| CC1CCCN(CCOCCOc2ccccc2-c2ccccc2)C1 (stereo not given) | 98.6% (active) |
| Cc1cccc(/C(N)=N/OC(=O)c2ccccc2Cl)c1 | 16.9% (inactive) |
| COc1cc(C=O)c(Br)cc1OCC(=O)NCc1ccccc1 | 4.2% (inactive) |
| CCCCCOC(=O)C1=C(C)Nc2nnnn2C1c1ccc(OC)c(OC)c1OC (stereo not given) | 92.7% (active) |
| O=C(CCN1CCN(c2ccccc2)CC1)NNC(=S)Nc1ccccc1 | -9.65% (inactive) |
| CCC(C)(C)NC(=O)C1c2ccccc2Oc2ccccc21 | 1.22% (inactive) |
| CN(CC(=O)Nc1ccc(S(=O)(=O)N2CCCC2)cc1)Cc1ccc(Cl)c(Cl)c1 | 92% (active) |
| COc1ccccc1-c1n[nH]c2c1[C@H](C)CC[C@H]2C(C)C | 62.9% (active) |
| Cc1cc(C)cc(NC(=O)Cn2cnc3c(nnn3Cc3ccc(F)cc3)c2=O)c1 | -2.51% (inactive) |
| O=C(COC(=O)c1cc2c(s1)CCCC2)NCc1ccccc1Cl | -8.28% (inactive) |
| COc1ccc([N+](=O)[O-])cc1C1NN=C(c2cccc3ccccc23)S1 (stereo not given) | -6.23% (inactive) |
| Cc1nc(N2CCN(c3ccccn3)CC2)c2c(C)c(C(=O)Nc3ccc(F)cc3)sc2n1 | 43.6% (inactive) |
| CC(=O)NC1(c2ccc(F)cc2)CCN(C(=O)c2c(F)cccc2F)CC1 | -1.81% (inactive) |
| Cc1ccc(C2CC(c3cccc(NS(C)(=O)=O)c3)=NN2S(C)(=O)=O)cc1 (stereo not given) | 10.8% (inactive) |
